In PubChem BioAssay AID1159580 (chemical genetic matrix, 2015):
Where “and” joins values, the source holds several entries; their conditions need not be identical. Equal entries are not always repeated. Among all 5,500 compounds or so, about 2,000 (36%) were called active. Another 18% or so got no clear call; they are omitted. No stated cut-off is given here; in the data, active means normalized growth mostly below about 0.91 (no sharp cut-off); inconclusive means no clear call, values can overlap the other calls; inactive means mostly above about 0.92. This is one part of the list.

Test: chemical genetic growth profiling, strain panel (AID 1159580);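 further: tested at 20 µM; growth read once vehicle control cultures reached saturation at 30 °C; 1 = growth at the plate median or of vehicle wells; lower values mean less growth of the strain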
Details: S. cerevisiae deletion strains, growth OD

Measured: normalized growth

O=c1c(O)c(-c2ccc(O)cc2O)oc2cc(O)cc(O)c12
active: locus YDR069C, strain doa4, active compounds read low 0.857
inactive: locus YAL013W, strain DEP1, active compounds read low 1 | locus YAL021C, strain ccr4, active compounds read low 0.949 | locus YAL026C, strain drs2, active compounds read low 0.973 | locus YAL030W, strain snc1, active compounds read low 0.99 | locus YAL040C, strain CLN3, active compounds read low 1.01 | locus YBL061C, strain skt5, active compounds read low 0.963 | locus YBR009C, strain hhf1, active compounds read low 1 | locus YBR021W, strain FUR4, active compounds read low 1.01 | locus YBR023C, strain chs3, active compounds read low 1.01 | locus YBR171W, strain sec66, active compounds read low 0.983 | locus YBR229C, strain ROT2, active compounds read low 0.988 | locus YBR231C, strain swc5, active compounds read low 0.965 | locus YBR279W, strain paf1, active compounds read low 0.995 | locus YCL011C, strain gbp2, active compounds read low 1 | locus YCL016C, strain dcc1, active compounds read low 0.988 | locus YCL029C, strain bik1, active compounds read low 1.01 | locus YCL061C, strain MRC1 (second series), active compounds read low 0.986 | locus YCL061C, strain MRC1, active compounds read low 0.976 | locus YCL069W, strain vba3, active compounds read low 0.997 | locus YCR088W, strain abp1, active compounds read low 0.991 | locus YDL005C, strain med2, active compounds read low 1.01 | locus YDL035C, strain GPR1, active compounds read low 0.973 | locus YDL040C, strain nat1, active compounds read low 1 | locus YDL074C, strain BRE1, active compounds read low 1 | locus YDL101C, strain DUN1, active compounds read low 1 | locus YDL185W, strain tfp1, active compounds read low 0.976 | locus YDL192W, strain arf1, active compounds read low 0.974 | locus YDR001C, strain nth1, active compounds read low 0.999 | locus YDR101C, strain arx1, active compounds read low 1 | locus YDR137W, strain rgp1, active compounds read low 1 | locus YDR150W, strain NUM1, active compounds read low 0.986 | locus YDR159W, strain sac3, active compounds read low 0.985 | locus YDR162C, strain NBP2, active compounds read low 0.971 | locus YDR195W, strain ref2 0.964 | locus YDR297W, strain sur2, active compounds read low 0.978 | locus YDR318W, strain mcm21, active compounds read low 1.01 | locus YDR334W, strain swr1, active compounds read low 0.956 | locus YDR335W, strain msn5, active compounds read low 0.98 | locus YDR363W, strain ESC2, active compounds read low 0.995 | locus YDR388W, active compounds read low 0.991 | locus YDR392W, strain spt3, active compounds read low 0.99 | locus YDR502C, strain sam2, active compounds read low 1.02 | locus YEL003W, strain gim4, active compounds read low 0.976 | locus YEL037C, strain rad23, active compounds read low 0.989 | locus YEL061C, strain CIN8 (second series), active compounds read low 0.992 | locus YEL061C, strain CIN8, active compounds read low 0.995 | locus YER002W, strain NOP16, active compounds read low 1.03 | locus YER015W, strain faa2, active compounds read low 0.984 | locus YER016W, strain bim1, active compounds read low 1 | locus YER110C, active compounds read low 1.02 | locus YER111C, strain swi4, active compounds read low 0.954 | locus YER155C, strain BEM2 (second series), active compounds read low 0.977 | locus YER155C, strain BEM2, active compounds read low 1.01 | locus YER167W, strain BCK2, active compounds read low 0.996 | locus YFR010W, strain ubp6, active compounds read low 0.916 | locus YGL078C, strain dbp3, active compounds read low 1.01 | locus YGL086W, strain mad1, active compounds read low 1.06 | locus YGL167C, strain pmr1, active compounds read low 0.98 | locus YGL173C, strain kem1, active compounds read low 0.947 | locus YGL227W, strain vid30, active compounds read low 1.01 | locus YGL240W, strain doc1, active compounds read low 1 | locus YGL248W, strain PDE1, active compounds read low 0.966 | locus YGL253W, strain hxk2, active compounds read low 0.994 | locus YGR078C, strain PAC10, active compounds read low 0.97 and 1.01 | locus YGR135W, strain pre9, active compounds read low 0.991 | locus YHR013C, strain ard1, active compounds read low 0.962 | locus YHR027C, strain rpn1, active compounds read low 0.973 | locus YHR030C, strain SLT2, active compounds read low 0.993 and 0.957 | locus YHR079C, strain IRE1 (second series), active compounds read low 1.02 | locus YHR079C, strain IRE1, active compounds read low 0.968 | locus YHR094C, strain hxt1, active compounds read low 1.02 | locus YHR129C, strain ARP1, active compounds read low 0.973 | locus YHR142W, strain chs7, active compounds read low 0.945 | locus YHR200W, strain rpn10, active compounds read low 0.994 | locus YIL066C, strain RNR3, active compounds read low 0.943 | locus YIL073C, strain SPO22, active compounds read low 1.08 | locus YIL125W, strain kgd1, active compounds read low 0.999 | locus YIR030C, strain dcg1, active compounds read low 1.02 | locus YJL092W, strain hpr5, active compounds read low 0.996 | locus YJL095W, strain BCK1 (second series), active compounds read low 0.964 | locus YJL095W, strain BCK1, active compounds read low 0.986 and 0.988 | locus YJL115W, strain asf1, active compounds read low 0.994 | locus YJL129C, strain trk1, active compounds read low 1.02 | locus YJL134W, strain LCB3, active compounds read low 1.02 | locus YJL154C, strain vps35, active compounds read low 1.02 | locus YJL164C, strain tpk1, active compounds read low 0.975 | locus YJL166W, strain qcr8, active compounds read low 0.984 | locus YJL168C, strain set2, active compounds read low 1 | locus YJL187C, strain SWE1 (second series), active compounds read low 0.966 | locus YJR043C, strain POL32, active compounds read low 0.956 | locus YJR066W, strain TOR1, active compounds read low 0.935 | locus YJR075W, strain HOC1, active compounds read low 1.01 | locus YKL009W, strain mrt4, active compounds read low 1.01 | locus YKL068W, active compounds read low 1.01 | locus YKL085W, strain MDH1 (second series), active compounds read low 0.999 | locus YKL085W, strain MDH1, active compounds read low 0.999 | locus YKL160W, strain elf1, active compounds read low 0.989 | locus YKL190W, strain CNB1, active compounds read low 1 | locus YKR001C, strain vps1, active compounds read low 1.01 | locus YKR026C, strain gcn3, active compounds read low 0.975 | locus YKR091W, strain srl3, active compounds read low 0.996 | locus YLL001W, strain dnm1, active compounds read low 0.983 | locus YLL026W, active compounds read low 1 | locus YLL041C, strain sdh2, active compounds read low 0.999 | locus YLR027C, strain aat2, active compounds read low 1.01 | locus YLR039C, strain RIC1, active compounds read low 1.04 | locus YLR058C, strain SHM2, active compounds read low 0.984 | locus YLR102C, strain apc9, active compounds read low 1.01 | locus YLR113W, strain HOG1, active compounds read low 1 | locus YLR221C, strain rsa3, active compounds read low 0.963 | locus YLR258W, strain gsy2, active compounds read low 0.985 | locus YLR262C, strain YPT6 (second series), active compounds read low 0.966 | locus YLR262C, strain YPT6, active compounds read low 1.06 | locus YLR268W, strain sec22, active compounds read low 1.03 | locus YLR320W, strain mms22, active compounds read low 0.959 | locus YLR330W, strain CHS5, active compounds read low 1.01 | locus YLR342W, strain FKS1 (second series), active compounds read low 0.965 | locus YLR342W, strain FKS1, active compounds read low 0.974 | locus YLR357W, strain rsc2, active compounds read low 0.924 | locus YLR370C, strain arc18, active compounds read low 0.988 | locus YLR371W, strain rom2, active compounds read low 0.995 | locus YLR384C, strain iki3, active compounds read low 1 | locus YLR418C, strain cdc73, active compounds read low 1.05 | locus YML016C, strain PPZ1, active compounds read low 0.972 | locus YML032C, strain rad52, active compounds read low 1 | locus YML120C, strain ndi1, active compounds read low 0.994 | locus YML124C, strain tub3, active compounds read low 1.02 | locus YMR058W, strain fet3, active compounds read low 0.932 | locus YMR078C, strain ctf18, active compounds read low 1.03 | locus YMR125W, strain sto1, active compounds read low 1 | locus YMR129W, active compounds read low 1.01 | locus YMR205C, strain PFK2, active compounds read low 0.98 | locus YMR223W, strain ubp8, active compounds read low 0.986 | locus YMR231W, strain pep5, active compounds read low 0.991 | locus YMR263W, strain SAP30, active compounds read low 0.996 and 1.01 | locus YMR307W, strain GAS1, active compounds read low 0.942 | locus YNL067W, strain RPL9B, active compounds read low 1 | locus YNL071W, strain lat1, active compounds read low 1 | locus YNL128W, strain TEP1, active compounds read low 1 | locus YNL175C, strain NOP13, active compounds read low 1.01 | locus YNL183C, strain NPR1, active compounds read low 0.961 | locus YNL197C, strain WHI3, active compounds read low 1.01 | locus YNL209W, strain ssb2, active compounds read low 0.991 | locus YNL224C, strain SQS1, active compounds read low 1.03 | locus YNL233W, strain BNI4, active compounds read low 0.988 | locus YNL248C, strain rpa49, active compounds read low 0.976 | locus YNL250W, strain rad50, active compounds read low 1.01 | locus YNL271C, strain bni1, active compounds read low 0.993 | locus YNL298W, strain CLA4, active compounds read low 1 | locus YNL307C, strain MCK1, active compounds read low 1.02 | locus YNL322C, strain KRE1 (second series), active compounds read low 0.987 | locus YNL322C, strain KRE1, active compounds read low 1 | locus YNR049C, strain mso1, active compounds read low 1 | locus YNR052C, strain pop2, active compounds read low 0.992 | locus YOL006C, strain TOP1, active compounds read low 1.01 | locus YOL012C, strain htz1 0.825 | locus YOL147C, strain pex11, active compounds read low 1.02 | locus YOR001W, strain rrp6, active compounds read low 0.996 | locus YOR061W, strain CKA2, active compounds read low 0.97 | locus YOR069W, strain VPS5, active compounds read low 0.992 | locus YOR070C, strain gyp1, active compounds read low 0.989 | locus YOR080W, strain dia2, active compounds read low 0.994 | locus YOR083W, strain WHI5 (second series), active compounds read low 1.01 | locus YOR083W, strain WHI5, active compounds read low 0.974 | locus YOR106W, strain vam3, active compounds read low 0.931 | locus YOR136W, strain idh2, active compounds read low 1.02 | locus YOR144C, strain elg1, active compounds read low 1.02 | locus YOR184W, strain ser1, active compounds read low 1.01 | locus YOR231W, strain MKK1, active compounds read low 0.988 | locus YOR265W, strain rbl2, active compounds read low 0.991 | locus YOR270C, strain vph1, active compounds read low 0.872 | locus YOR290C, strain snf2, active compounds read low 0.976 | locus YOR316C, strain cot1, active compounds read low 1.01 | locus YPL051W, strain arl3, active compounds read low 0.952 | locus YPL055C, strain LGE1, active compounds read low 1 | locus YPL078C, strain atp4, active compounds read low 0.994 | locus YPL106C, strain sse1, active compounds read low 0.916 | locus YPL240C, strain hsp82, active compounds read low 0.997 | locus YPL241C, strain CIN2, active compounds read low 1 | locus YPL256C, strain CLN2, active compounds read low 0.974 | locus YPR119W, strain clb2, active compounds read low 1.02 | locus YPR141C, strain kar3, active compounds read low 1.01 | locus YPR163C, strain tif3, active compounds read low 1.02 | locus YPR167C, strain met16, active compounds read low 0.995 | strain wtn01, active compounds read low 1.02
